Test results published in the supplement of paper PMC8253809.

Assays:
Test in all cases: growth inhibition (% activity, log2 RLU normalised to DMSO / staurosporine); higher = more growth inhibition
Conditions in all cases: 33 µM
[1] = test system: DIPGX29 (H3.3 K27M diffuse intrinsic pontine glioma line)
Procedure, shortened: (§1)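 For each approved drug, the growth-inhibition value is the replicate median of per-plate normalised CellTiter-Glo data. Luminescence was log2-transformed and expressed as % activity between solvent and positive control wells. Drugs were applied in triplicate at a single final concentration of about 33 μM for 7 days at 37 °C, 5% CO2 to pHGG cell lines and H9-derived neural stem cells.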

[2] = test system: DIPGX37 (H3.3 K27M diffuse intrinsic pontine glioma line)
Procedure, shortened: as §1

[3] = test system: DIPGX7 (H3.3 K27M diffuse intrinsic pontine glioma line)
Procedure, shortened: as §1

[4] = test system: DIPGX9 (diffuse intrinsic pontine glioma line)
Procedure, shortened: as §1

[5] = test system: HGGX39 (paediatric high-grade glioma line)
Procedure, shortened: as §1

[6] = test system: HGGX6 (H3.3 G34R paediatric high-grade glioma line)
Procedure, shortened: as §1

[7] = test system: HNSC
Procedure, shortened: as §1

[8] = test system: SUDIPGIV (diffuse intrinsic pontine glioma line)
Procedure, shortened: as §1

[9] = test system: SUDIPGVI (diffuse intrinsic pontine glioma line)
Procedure, shortened: as §1

[10] = test system: SUDIPGXIII (diffuse intrinsic pontine glioma line)
Procedure, shortened: as §1

| SMILES | growth inhibition [1] [%] | growth inhibition [2] [%] | growth inhibition [3] [%] | growth inhibition [4] [%] | growth inhibition [5] [%] | growth inhibition [6] [%] | growth inhibition [7] [%] | growth inhibition [8] [%] | growth inhibition [9] [%] | growth inhibition [10] [%] |
| --- | --- | --- | --- | --- | --- | --- | --- | --- | --- | --- |
| C[C@](N)(Cc1ccc(O)c(O)c1)C(=O)O | 0.0946 | 1.72 | -0.426 | -0.748 | -1.35 | -1.03 | 0.654 | -0.812 | 1.41 | -0.739 |
| Nc1nc(Cl)nc2c1ncn2[C@H]1C[C@H](O)[C@@H](CO)O1 | 18.6 | 8.52 | 14.4 | 39.6 | 16.4 | 14.2 | 55.2 | 41.7 | 5.86 | 17 |
| CN(C)[C@@H]1C(O)=C(C(=O)NCN2CCCC2)C(=O)[C@@]2(O)C(O)=C3C(=O)c4c(O)cccc4[C@@](C)(O)[C@H]3C[C@@H]12 | -1.08 | -1.26 | -0.844 | 0.66 | -0.334 | 0.151 | -2.27 | 0.0649 | 2.48 | 0.413 |
| OCC(CO)N[C@H]1C[C@](O)(CO)[C@@H](O)[C@H](O)[C@H]1O | -0.323 | 0.847 | -1.4 | 0.186 | 0.139 | -0.0513 | -1.53 | -0.574 | 0.28 | 0.0745 |
| CC(O)(P(=O)(O)O)P(=O)(O)O | -0.191 | 1.06 | -0.11 | -0.168 | -1.7 | 1.43 | -0.64 | -0.506 | 1.73 | 0.673 |
| Nc1c2c(nc3ccccc13)CCCC2 | -2.45 | 1.21 | -2.4 | -0.673 | -0.0323 | -0.396 | -4.73 | 1.29 | -2.15 | -0.353 |
| C[C@H]1C[C@H]2[C@@H]3CCC4=CC(=O)C=C[C@]4(C)[C@H]3C(=O)C[C@]2(C)[C@@]1(O)C(=O)CO | -1.49 | -0.985 | 2.72 | -1.67 | -0.401 | -2.95 | -1.41 | 0.457 | -9.81 | 0.862 |
| Clc1ccc2c(c1)CCc1cccnc1C2=C1CCNCC1 | -4.02 | -0.355 | -2.28 | -0.408 | 0.308 | -1.66 | 0.109 | -0.876 | -0.303 | 0.814 |
| NS(=O)(=O)c1cc2c(cc1Cl)N=CNS2(=O)=O | -2.49 | -1.85 | 0.251 | -2.53 | -3.41 | -3.61 | -4.62 | -3.95 | -5.67 | 0.373 |
| Cc1cnc(C(=O)NCCc2ccc(S(=O)(=O)NC(=O)NC3CCCCC3)cc2)cn1 | 0.556 | 2.29 | 1.52 | 0.701 | 1.35 | 1.61 | 0.478 | 0.461 | 1.46 | 0.0328 |
| NC(Cc1cc(I)c(Oc2cc(I)c(O)c(I)c2)c(I)c1)C(=O)O (stereo not given) | 0.479 | 2.96 | -0.171 | 1.28 | 2.01 | -2.56 | 27.8 | 10.6 | 7.79 | 4.24 |
| C[C@]12C=CC(=O)C=C1CC[C@@H]1[C@@H]2C(=O)C[C@@]2(C)[C@H]1CC[C@]2(O)C(=O)CO | -2.83 | -1.18 | -0.368 | -2.35 | -1.89 | -3.12 | -4.28 | -3.78 | -6.66 | 1.72 |
| CC(C)(C)CC(C)(C)c1ccc(O)c(Cc2ccc(Cl)cc2Cl)c1 | 1.52 | -4.36 | 1.89 | 0.915 | 0.861 | -1.71 | 13.3 | 3.83 | -0.854 | 3.25 |
| CN(C)CCN(Cc1ccccc1)c1ccccn1 | 1.64 | 2.34 | 0.0331 | 3.36 | 5.32 | 0.326 | -1.72 | -0.134 | 1.29 | 2.37 |
| CCC1=C(C)CN(C(=O)NCCc2ccc(S(=O)(=O)NC(=O)N[C@H]3CC[C@H](C)CC3)cc2)C1=O | 1.44 | 2.15 | -0.131 | 1.61 | -0.27 | 0.0487 | 4.42 | -0.00514 | 1.62 | 0.817 |
| CCCCc1nc(Cl)c(CO)n1Cc1ccc(-c2ccccc2-c2nnn[nH]2)cc1 | 1.53 | -1.24 | -0.599 | 0.985 | 0.264 | 1.5 | 2.21 | 0.0281 | 1.16 | 0.404 |
| Nc1ncnc2c1ncn2[C@@H]1O[C@H](COP(=O)(O)OP(=O)(O)OP(=O)(O)O)[C@@H](O)[C@H]1O | 1.45 | 3.53 | 0.965 | 2.77 | 1.53 | 2.37 | 1.17 | 0.305 | 3.67 | 1.19 |
| O=C(CCCN1CCC(O)(c2ccc(Cl)cc2)CC1)c1ccc(F)cc1 | 0.532 | 0.49 | 2.11 | 2.82 | 5.5 | 1.74 | 2.33 | 2.23 | 0.854 | 1.18 |
| OCCOCCN1CCN(C(c2ccccc2)c2ccc(Cl)cc2)CC1 (stereo not given) | 3.87 | 0.602 | 4.59 | 0.403 | 2.86 | 3.73 | 4.05 | 1.02 | -1.15 | 1.1 |
| CC(C)CC(N)=O | 0.179 | 0.749 | -0.469 | -0.164 | 0.0712 | 1.61 | -1.96 | -1.02 | -0.151 | -12.8 |
| CC(=O)OCC(=O)NCCCOc1cccc(CN2CCCCC2)c1 | -1.28 | 1.04 | -1.47 | -0.989 | -1.44 | 0.942 | -4.85 | -2.05 | -0.427 | -1.04 |
